APOBEC3A inh: inhibitors of human APOBEC3A DNA deaminase | 330,000 tested, 0.41% active | inhibition, % at 20 µM | recombinant A3A, FAM/TAMRA ssDNA deamination fluorescence | P31941;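 active = at least 40% inhibition at 20 µM here, with at most 30% in a related deaminase screen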
Target sequence (P31941 whole entry, looked up): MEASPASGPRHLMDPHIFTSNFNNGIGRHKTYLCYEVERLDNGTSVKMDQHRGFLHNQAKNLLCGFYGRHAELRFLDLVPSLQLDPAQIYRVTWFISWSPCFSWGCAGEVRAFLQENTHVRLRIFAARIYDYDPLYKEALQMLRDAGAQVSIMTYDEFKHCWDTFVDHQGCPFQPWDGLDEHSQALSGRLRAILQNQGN
NTR1 ag: activates human neurotensin receptor 1 | AID 493036 | P30989 | activation, % at 20 µM | 330,000 tested, 0.17% active | NTR1-U2OS beta-arrestin-GFP spot imaging, agonist mode;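 active = activation at or above 40% of the spot to cytoplasm intensity ratio, with at least 20 cells analyzed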
APOBEC3G inh: inhibitors of human APOBEC3G DNA deaminase; Q9HC16; recombinant A3G, ssDNA deamination FAM/TAMRA fluorescence; inhibition, % at 20 µM; 330,000 tested, 0.28% active; AID 493012;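 active = inhibition of at least 40% at 20 µM, with no more than 30% in the related APOBEC3A deaminase screen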
AHR act: human AHR activation; 320,000 tested, 2.5% active; activation, % at 5 µM; AID 2796; AHR-responsive luciferase reporter cells, luminescence; in the data active = activation above about 47%
AHR act cf: human AHR activation, confirmation | shares compounds with AHR act | human cells, AHR-responsive luciferase reporter, luminescence | activation, % at 9 µM | 2,300 tested, 87% active | AID 2845; in the data active = activation above about 49%;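 also: HepG2 hepatoma cells carrying a DRE-driven firefly luciferase reporter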
PXR act counter: counter-screen for AHR activators: human PXR activators. cell-based PXR reporter, luciferase luminescence. activation, % at 11.6 µM. AID 434939. 2,300 tested, 88% active. shares compounds with AHR act; in the data active = activation above about 11%;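 also: human hepatoma DPX-2 cells expressing full-length human PXR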
Target sequence (O75469 whole entry, looked up): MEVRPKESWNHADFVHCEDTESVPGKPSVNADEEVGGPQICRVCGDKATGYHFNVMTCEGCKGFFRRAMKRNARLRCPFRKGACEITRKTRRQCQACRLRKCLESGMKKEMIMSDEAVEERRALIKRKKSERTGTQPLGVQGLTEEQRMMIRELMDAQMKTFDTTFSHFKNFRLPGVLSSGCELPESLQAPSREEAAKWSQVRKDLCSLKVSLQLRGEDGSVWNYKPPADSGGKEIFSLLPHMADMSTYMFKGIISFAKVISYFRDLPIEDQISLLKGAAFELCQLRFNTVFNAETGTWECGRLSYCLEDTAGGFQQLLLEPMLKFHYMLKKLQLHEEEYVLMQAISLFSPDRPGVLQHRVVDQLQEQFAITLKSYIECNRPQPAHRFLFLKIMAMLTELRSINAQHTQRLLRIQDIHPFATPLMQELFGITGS
A number is an active result; . = inactive; / = no result given. In the library only some 3.2% were active in any assay of this set; here they are far more common.

SMILES | APOBEC3A inh | NTR1 ag | APOBEC3G inh | AHR act | AHR act cf | PXR act counter
CCO/C(C)=C1/SC(=S)NC1=O | . | . | . | . | / | /
Cc1cccc(CC(=O)NCCN2CCOCC2)c1 | . | . | . | . | / | /
CC(C)(C)[C@H]1COC(=O)[C@@H](Cc2ccc(F)cc2)CC/C=C/C[C@@H](CC(=O)N[C@@H](CO)Cc2ccccc2)C(=O)N1 | . | . | . | . | / | /
CCc1cccc(CC)c1NC(=O)CSc1nc2ccc(N3C(=O)C4C5C=CC(C5)C4C3=O)cc2s1 (configuration not stated) | . | . | . | 125.5 | 53.0 | 68.9
Cc1cc(Br)c(OCc2ccc(C(=O)N/N=C3\CC4CC=CC34)cc2)c(Br)c1 (configuration not stated) | . | . | . | 105 | 79 | 11
Cc1ccc(C)c(NC(=S)c2ccc3ccccc3n2)c1 | . | . | . | 88 | 104 | 16
Nc1nc(NCCCN2CCOCC2)nc(Nc2ccc(F)cc2)c1[N+](=O)[O-] | . | . | . | 83 | . | 29
COc1ccc(S(=O)(=O)N[C@@H](C)C(=O)OCC(=O)Nc2cc3oc4ccccc4c3cc2OC)cc1 | . | . | . | . | / | /
Cc1ccnc(Nc2nc(-c3ccccc3)cs2)c1 | . | . | . | 163 | 89 | 48
C=CCOC(=O)c1[nH]c2c(c1C)C(=O)CC(c1ccco1)C2 (configuration not stated) | . | . | . | 103 | . | 195
Cc1cn2c(N)c(/C=C3\C=Nc4ccccc43)c(=O)nc2s1 | . | . | . | 111 | 116 | 20
NC(=O)[C@@H]1CCCN1Cc1nc(Cc2ccccc2Cl)no1 | . | . | . | . | / | /
Cc1ccc(O)c(NC(=O)c2cccc(NC(=O)c3ccco3)c2)c1 | . | . | . | 104 | 129 | 21
CCC(C)c1ccccc1NC(=O)COC(=O)c1ccc2c(c1)S(=O)(=O)c1ccccc1C2=O (configuration not stated) | . | . | . | . | / | /
COc1ccc(NC(=O)Cn2nc(C(F)(F)F)c3c2CCCC3)cc1OC | . | . | . | . | / | /
COC(=O)c1sc(-c2ccccc2)cc1NC(=O)C1CC1 | . | . | . | . | / | /
O=C(COc1ccccc1)Nc1nc(-c2cccs2)cs1 | . | . | . | . | / | /
Cc1ccc(NC(=S)Nc2cccnc2)c(S(=O)(=O)N2CCCCC2)c1 | . | . | . | . | / | /
Cc1cc(C)n2nc(-c3ccc(Cl)cc3)cc2n1 | . | . | . | 98.0 | 120.0 | 27.5
CCOC(=O)COc1c(Cl)cc(C2NC(=S)NC(c3ccccc3)=C2C(C)=O)cc1OCC (configuration not stated) | . | . | . | . | / | /
Nc1cccc(-c2nc3ccccc3s2)c1 | . | . | . | 116 | 96 | .
COc1cc(OC)cc(-c2oc(=O)c3cc(OC)c(OC)cc3c2/C=C/c2ccc(F)cc2)c1 | . | . | . | . | / | /
Cn1cccc1C(=O)NC(=O)COC(=O)c1cc(Cl)ccc1[N+](=O)[O-] | . | . | . | . | / | /
CC(=O)c1cccc(NC(=O)CSc2n[nH]c(=O)n2C2CC2)c1 | . | . | . | . | / | /
COc1cc(/C=N/Nc2nc(C)cc(C)n2)cc(OC)c1OC | . | . | . | . | / | /
SMILES | APOBEC3A inh | NTR1 ag | APOBEC3G inh | AHR act | AHR act cf | PXR act counter
O=C(Nc1ccnc(-c2cccnc2)n1)c1ccccc1Cl | . | . | . | 135.9 | . | 16.9
Cc1ccc2nc(SCC(=O)Nc3ccc(F)c([N+](=O)[O-])c3)[nH]c2c1 | . | . | . | 98.8 | 114.5 | 26.8
COc1ccc(C(=O)c2oc3ccccc3c2NC(C)=O)cc1 | . | . | . | 173 | 148 | 14
Cc1ccc([N+](=O)[O-])cc1NC(=O)c1ccc2c(c1)OCO2 | . | . | . | 115 | 100 | 25
O=C(N/N=C/c1ccncc1)c1cccc(NC(=O)c2ccc(Cl)cc2)c1 | . | . | . | . | / | /
N/C(=N\OC(=O)c1ccc(Br)o1)c1ccccn1 | . | . | . | 79 | . | 22
CCOC(=O)c1nnc(-c2ccc(C)cc2)nc1Sc1ccc(Cl)cc1 | . | . | . | . | / | /
O=C(Cn1cc(Cl)ccc1=O)c1ccc(Cl)cc1 | . | . | . | . | / | /
Cc1ccc(C(=O)NNC(=O)c2ccccc2-n2cccc2)cc1 | . | . | . | . | / | /
Oc1cccc(-c2nc3ccccc3s2)c1 | . | . | . | 86 | 58 | 12
Cc1cc(C)c2sc(NNC(=O)C3COc4ccccc4O3)nc2c1 (configuration not stated) | . | . | . | 103 | 69 | 25
CCOc1ccc(NC(=O)c2cccc3ccccc23)cc1 | . | . | . | . | / | /
Cn1nccc1C(=O)Oc1ccc(/C=N/NC(=O)c2ccccc2O)cc1 | . | . | . | 92.6 | . | .
CC(=O)Nc1sc2c(c1-c1nc3ccccc3s1)CCN(C(C)C)C2 | . | . | . | 172.0 | 69.7 | /
CC(C)(C)C1=Nn2c(nnc2-c2ccco2)SC1 | . | . | . | . | / | /
O=C(NNC(=S)Nc1ccccc1)c1cc(Br)ccc1Cl | . | . | . | 102.7 | 91.1 | 83.3
Cc1cccc(C(=O)N2CCC(N3CCC(C(=O)N4CCOCC4)CC3)CC2)c1 | . | . | . | . | / | /
CC12CCC(C(=O)Nc3nc4ccc(Br)cc4s3)(OC1=O)C2(C)C (configuration not stated) | . | . | . | . | / | /
CSCC[C@H](NC(=O)OC(C)(C)C)C(=O)N1CCC(C(=O)N[C@@H](C)C(=O)NC(C)c2ccccc2)CC1 (some centres not stated) | . | . | . | . | / | /
O=c1cc(-c2ccc(Cl)cc2)[nH]c2ccccc12 | . | . | . | . | / | /
Cc1cc(NC(=O)CSc2nc3c([nH]c4ccccc43)c(=O)n2-c2ccccc2F)no1 | . | . | . | 90 | 70 | 164
Cc1cc(N/N=C/c2ccccc2O)c2ccccc2n1 | . | . | . | 107 | 124 | 13
Clc1ccccc1Nc1nc(-c2cccnc2)cs1 | . | . | . | 114 | 129 | 16
C/C=C/COC(=O)c1[nH]c2c(c1C)C(=O)CC(c1ccco1)C2 (configuration not stated) | . | . | . | 116 | . | 197
COc1ccc(NC(=O)Nc2ccc(F)cc2)c(C)c1 | . | . | . | 111 | . | 25
SMILES | APOBEC3A inh | NTR1 ag | APOBEC3G inh | AHR act | AHR act cf | PXR act counter
CN(CC(=O)Nc1cccc(F)c1)C(=O)/C=C/c1cn(Cc2ccccc2)nc1-c1cccnc1 | . | . | . | . | / | /
CCC(=O)Nc1cccc(-c2csc(-c3ccccc3)n2)c1 | . | . | . | 105 | 85 | 21
O=C(Nc1ccccc1)n1cc(-c2ccccn2)c(N2CCOCC2)n1 | . | . | . | . | / | /
O=C(Oc1cc(Cl)cc(Cl)c1)c1cnc2n(c1=O)CCS2 | . | . | . | . | / | /
CN(CC(=O)Nc1ccccc1C(=O)NC1CC1)Cc1ccc(N(C)C)cc1 | . | . | . | . | / | /
CC1=NN(C(N)=S)C(=O)C1N=Nc1cccc(Cl)c1C (configuration not stated) | . | . | . | 138 | 139 | 16
N/C(=N\OC(=O)c1cc(Cl)ccc1Cl)c1ccccn1 | . | . | . | 122 | 64 | 17
CCOc1cc(N)c(Cl)cc1C(=O)NCC1CN(Cc2ccc(F)cc2)CCO1 (configuration not stated) | . | . | . | 90 | 63 | 181
NC1=NC(=O)/C(=C/c2cn(Cc3ccccc3)c3ccccc23)S1 | . | . | . | 116 | 87 | 25
O=S(=O)(c1cccc(-c2nc3ccccc3s2)c1)N1CCCC1 | . | . | . | . | / | /
Cc1cc(C)c2[nH]c(O)c(N=NC3=NC(=O)CS3)c2c1 | . | . | . | 95.0 | 118.3 | 15.8

Screens deposited in PubChem by several laboratories.
